# Sampled rows, rich in hits. Any-hit rate of the full collection: about 9.4%.
# SARS PLpro yeast: qHTS of Yeast-based Assay for SARS-CoV PLP. AID 485353, 2010. Potency, µM (highest dose often 32.9 µM), for inactives: at the highest dose activity, positive = growth rescue, actives largely listed as activators. 0.19% of 330,000 active. S. cerevisiae expressing SARS-CoV PLpro, growth rescue; calls by dose curve; further: 0% is about no effect; nearly all actives have a fitted effect of over 55% in size
# AMA1-RON2 inh: qHTS for Inhibitors of AMA1-RON; Towards Development of Antimalarial Drug Lead: Primary Screen; Plasmodium falciparum AMA1 (3D7) - RON2 peptide interaction; AlphaScreen AMA1-biotinylated RON2 peptide binding; Potency, µM (highest dose often 58.2 µM), without a hit: at the top dose activity change, negative = inhibition, usual class: inhibitors; 0.2% of 360,000 active; AID 720542, 2013;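 further: 0% = vehicle wells and -100% = peptide control; nearly all actives have a fitted effect of over 45% in size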
#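 AMA1 (3D7) with his tag at 25 nM final met compounds first, then biotinylated RON2 peptide at 25 nM; detection used donor plus acceptor beads, 10 µg/mL apiece, read by AlphaScreen after 30 min at room temperature.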
# Pf growth 48h: Primary qHTS for delayed death inhibitors of the malarial parasite plastid, 48 hour incubation; P. falciparum luciferase growth in erythrocytes, 48 h; Potency, µM (highest dose often 28.7 µM), without a hit: top-dose activity change, negative = inhibition, usual class: inhibitors; 5.9% of 310,000 active; AID 504832, 2011; further: on the % scale 0 is the no-effect control and ±100 the full control effect
#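 Growth was read as firefly luciferase luminescence after a 48 h, 37 C, 5% CO2 exposure of compounds to reporter-bearing P. falciparum cultures (0.1% parasitemia, 2% hematocrit final) in Albumax-supplemented RPMI 1640.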
# Pf growth 96h: Primary qHTS for delayed death inhibitors of the malarial parasite plastid, 96 hour incubation; P. falciparum luciferase reporter growth, 96 h; Potency, µM (series often up to 28.7 µM), inactives show top-dose activity change, negative = inhibition, most hits filed as inhibitors; 6.9% of 320,000 active; further: on the % scale 0 is the no-effect control and ±100 the full control effect
#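 Two parasite generations (96 h, 37 C, 5% CO2) of compound exposure in infected erythrocytes (0.05% parasitemia, 2% hematocrit). Luciferase-reporter P. falciparum; decreased luminescence indicates inhibited growth, aimed at apicoplast-acting delayed death.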
# Active calls of the source: *; i = inactive; ? = inconclusive; . = no result shown; [ ] = another dose, or the depositor's remark. Unless noted, the call rests on the fitted dose curve; in most records, active means well fitted curve in the direction sought with a large enough effect; inconclusive means small, poorly fitted or top-dose-only effect, or another doubt; inactive means no such curve, though single readings can be large; an effect the other way counts as inactive or inconclusive. Potency means the concentration at half of the fitted maximal effect.
SMILES,SARS PLpro yeast,AMA1-RON2 inh,Pf growth 48h,Pf growth 96h
O=C(COc1ccc([N+](=O)[O-])cc1)Nc1nc(-c2ccccn2)cs1,2.0%,30.6%,9.28µM*,6.57µM*
O=C(Cc1csc(-c2ccc(Cl)cc2)n1)Nc1cccc(S(=O)(=O)NC2=NCCC2)c1,2.2%,1.6%,?,-10.8%
COc1ccc(CCNC(=O)CSc2nc(O)cc(=O)[nH]2)cc1OC,1.8%,-9.1%,3.29µM*,43.4%
Cc1ccccc1N(CC(=O)NCCc1ccccc1)C(=O)c1ccc(N2CCCC2)nc1,-1.1%,-9.8%,10.4µM*,?
Cc1cc(C(=O)OCC(=O)NC2CCCC(C)C2C)c(C)o1 (configuration not stated),-0.1%,-3.5%,.,.
CCOC(=O)c1cc2sccc2n1CC(=O)Nc1ccc2c(c1)OCCO2,-3.1%,-22.7%,-19.2%,39.8%
CCCN1CC(=O)N2C(c3ccccc3)c3[nH]c4ccccc4c3C[C@H]2C1=O (some centres not stated),-0.8%,3.4%,2.33µM*,?
Cc1ccc(N2C(=O)C3C(c4ccccc4)N4CCCN4C3(C)C2=O)cc1 (configuration not stated),3.3%,3.4%,?,?
NC(=O)CSc1nc2c(c(=O)n1-c1ccccc1)C1(CCCCC1)Cc1ccccc1-2,-1.6%,20.8%,-13.8%,11.7µM*
CCOC(=O)c1sc2nc(CSc3ccccc3)nc(N3CCCN(C)CC3)c2c1C,0.7%,-13.6%,?,?
CCOC(=O)C1=C(C)NC2=C(C(=O)c3ccccc32)C1c1cccnc1 (configuration not stated),-0.4%,-0.1%,-11.3%,3.4%
O=C(Nc1ccc(N2CCN(C(=O)c3ccco3)CC2)cc1)c1ccco1,-1.6%,8.8%,-9.2%,?
CCc1cc(C(=O)Nc2nc(-c3ccccn3)cs2)sc1C,-1.3%,24.5%,4.15µM*,?
O=C(Nc1ccccc1)c1ccc(NCCN2C(=O)CCC2=O)c([N+](=O)[O-])c1,-0.8%,?,11.8%,13.8%
COc1ccc(C(c2nnnn2Cc2ccccc2)N2CCC3(CC2)C(=O)NCN3c2ccccc2)cc1 (configuration not stated),.,-17.9%,.,.
O=C(CCC(=O)Nc1ccccc1)NNC(=O)c1ccco1,8.8%,47.4%,22.3%,25.8%
CCn1c(=O)c(C(C)=O)c(O)c2ccccc21,0.9%,15.6%,16.6%,-20.6%
O=C(Nc1c(-c2ccccc2)nc2ccc(Cl)cn12)c1cccs1,4.2%,-11.2%,-0.4%,5.22µM*
N=c1c2ccccc2nnn1-c1cccc(C(F)(F)F)c1,-0.9%,-4.1%,13.1µM*,?
Cc1ccccc1C(=O)N1CCC(C(N)=O)CC1,8.0%,-2.4%,-0.3%,.
Cc1nn(-c2ccccc2)c2c1C(c1ccc([N+](=O)[O-])cc1)C(C#N)=C(N)O2 (configuration not stated),-0.7%,-4.4%,59.2%,4.7%
O=C(C1CCCCN1S(=O)(=O)c1ccccc1)N1CCCCC1 (configuration not stated),1.1%,2.7%,?,?
CCn1c(COc2cccc3cccnc23)nnc1SCC(=O)O,8.3%,-2.6%,.,31.3%
CN(CCOc1cccc2ccccc12)Cc1ccccc1,-2.3%,?,-10.6%,4.15µM*
Brc1ccccc1C1=Nn2c(nnc2-c2ccccc2)SC1,-10.1%,-4.1%,?,8.28µM*
SMILES,SARS PLpro yeast,AMA1-RON2 inh,Pf growth 48h,Pf growth 96h
Cn1cccc1Cc1nnc(SCC(N)=O)n1CCc1ccccc1,13.1%,6.3%,1.8%,?
CCOC(C[n+]1c(-c2ccccc2)cc(C)cc1-c1ccccc1)OCC,-4.2%,11.6%,1.47µM*,1.47µM*
CCC1(c2ccccc2)NC(=O)N(CC(=O)Nc2cc(S(=O)(=O)N3CCCCCC3)ccc2OC)C1=O (configuration not stated),0.8%,12.3%,9.28µM*,7.38µM*
C[n+]1ccn(CC(=O)c2ccc(Br)cc2)c1,4.7%,-13.7%,11.7µM*,9.28µM*
CCCCS(=O)(=O)Nc1ccc(C(=O)NCC2CCCO2)cc1 (configuration not stated),2.5%,11.5%,-10.7%,-7.8%
S=C(Nc1ccccc1)Nc1nc2ccccc2n1CCOc1ccc(Cl)cc1,24.9%,?,7.38µM*,11.7µM*
Cc1ccc(-n2cc(CNCCN3CCOC3=O)c(-c3ccc(F)cc3)n2)cc1,-1.0%,-4.3%,?,?
CCOC(=O)c1cc2c(=O)n3ccccc3nc2n(C(C)C)c1=NC(=O)c1c(-c2c(F)cccc2Cl)noc1C,11.7%,0.0%,3.7µM*,?
C[C@]12CC[C@H](O)CC1=CC[C@@H]1[C@@H]2CC[C@]2(C)C(=O)CC[C@@H]12,.,9.2%,.,.
CNc1c(N)n(Cc2ccccc2)c(=O)[nH]c1=O,14.6%,32.6%,-15.2%,.
COC(=O)C1CCN(C(=O)c2cc3c(=O)n4cccc(C)c4nc3n2Cc2ccccc2)CC1,-0.1%,-8.9%,5.86µM*,4.15µM*
NC(N)=N/N=C/c1ccc(OCc2ccc(Cl)cc2)cc1,-10.0%,-0.7%,0.329µM*,2.33µM*
C#CCOCCOCCOCCNc1nc(N2CCN(C(=O)Cn3cc(CCCN=C(N)N)nn3)CC2)nc(N2CCN(C(=O)[C@H](CCCCN)n3cc(CCC(=O)O)nn3)CC2)n1,0.9%,-17.9%,-24.6%,?
CCCCNC(=O)CS(=O)Cc1nc(-c2cccs2)oc1C (configuration not stated),3.0%,24.2%,.,8.28µM*
O=C(CC1CC2CCC1C2)OCC(=O)c1c[nH]c2ccccc12 (configuration not stated),-41.0%,?,?,5.22µM*
Cc1cc(C(=O)Nc2ccc(CC(=O)O)cc2)c(C)o1,3.9%,8.7%,-9.5%,15.1%
O=C1C2C3CC(C(Br)C3Br)C2C(=O)N1c1ccccn1 (configuration not stated),-2.3%,-0.4%,?,32.3%
Cc1ccccc1S(=O)(=O)N1[C@@H](c2ccc(Br)cc2)C(C(=O)O)=CC[C@H]1c1ccc(Cl)cc1,-11.7%,-5.1%,.,.
COc1ccc(N=C2SC(CC(=O)Nc3ccccc3)C(=O)N2CC2CCCO2)cc1 (configuration not stated),-7.2%,-6.3%,11.7µM*,?
COc1ccc(-n2ncc(Cl)c(Cl)c2=O)cc1,-0.9%,-2.3%,11.1%,33.9%
O=C(Cc1ccc(Cl)cc1Cl)NCC1(N2CCOCC2)CCCCC1,-1.3%,2.4%,-12.4%,0.0%
O=C(CSc1nc2nn(-c3ccccc3)c(=O)c-2c2n1CCCCC2)Nc1ccccc1[N+](=O)[O-],2.3%,14.4%,?,6.57µM*
CC(=O)c1sc(NC(=O)COc2ccccc2)nc1C,-5.6%,8.6%,i,39.4%
O=C(N/N=C1\CCCCc2ccccc21)c1ccccn1,1.4%,63.3%,86.9%,-2.1%
CCC(C)Sc1nc2c(c(=O)n1C)SC(C)C2 (configuration not stated),-3.6%,-8.9%,?,-13.2%
COc1cccc(-c2cc(C(=O)Nc3ccc([N+](=O)[O-])cn3)c3ccccc3n2)c1,-11.6%,-7.7%,?,-6.1%
CC(=O)Nc1ccc(S(=O)(=O)N2CCN(CCN3CCOCC3)CC2)cc1Cl,-2.6%,13.2%,2.08µM*,14.6%
COc1ccc(S(=O)(=O)N(CCCN2CCCC2=O)Cc2cc3c(C)cc(C)cc3[nH]c2=O)cc1,2.7%,-13.5%,9.28µM*,-18.1%

# Source: PubChem BioAssay
